The results in this text go back to PubChem BioAssay (NCATS).

Inconclusive results are not listed. Active and inactive are the calls of the source. Calls follow the shape of the dose curve; as a rule, active = well fitted inhibition curve with a large enough effect; inconclusive = small, poorly fitted or top-dose-only effect; inactive = flat fitted curve, though single readings scatter.

This assay relates to CRL-7250. Nature of the assay: qHTS assay to identify novel small-molecules to repurpose for Merkel cell carcinoma treatment (AID 1296009). Also: nearly all actives have a fitted effect of over 60% in size. To be noted: MCC and control cell lines, CellTiter-Glo viability, 72 h; series mostly up to 44.8 µM. A digest of the protocol:
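After compound transfer in DMSO, plates were kept 72 hr at 37 degree celsius. Luminescent ATP signal from CellTiter-Glo served as viability measure, normalized against DMSO and no-cell controls.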
(In general: qHTS replaces the single test concentration by a dilution series.)
As for `CNS(=O)(=O)CCc1ccc2[nH]cc(C3CCN(C)CC3)c2c1`, the molecule was classed as inactive. On to `CCCCCOC(=O)Nc1nc(=O)n([C@@H]2O[C@H](C)[C@@H](O)[C@H]2O)cc1F`, for which the call was inactive. The value for `NNCCc1ccccc1` was “inactive”; that for `COc1cc(C(C)=O)ccc1OCCCN1CCC(c2noc3cc(F)ccc23)CC1` was “inactive”; that for `Cc1nc2n(c(=O)c1CCN1CCC(c3noc4cc(F)ccc34)CC1)CCC[C@H]2O` was “inactive [at 17.4 µM]”. The value for `CCC1C(=O)OCC1Cc1cncn1C` (centres undefined) was “inactive”; that for `COC1=CC(=O)C[C@@H](C)[C@]12Oc1c(Cl)c(OC)cc(OC)c1C2=O` was “inactive”; that for `CC(=O)Nc1nnc(S(N)(=O)=O)s1` was “inactive”. For `CNS(=O)(=O)Cc1ccc2[nH]cc(CCN(C)C)c2c1` the value was “inactive”. Regarding `Cc1[nH]cnc1CN1CCc2c(c3ccccc3n2C)C1=O`, the molecule was classed as inactive. Take `CCCN[C@H]1CCc2nc(N)sc2C1`: the molecule was classed as inactive. Consider `O=C1CCC(N2C(=O)c3ccccc3C2=O)C(=O)N1` (centres undefined), for which the outcome was inactive. As to `NC(=O)c1cn(Cc2c(F)cccc2F)nn1`, the call was inactive. The value for `C[C@@H](NCCCc1cccc(C(F)(F)F)c1)c1cccc2ccccc12` was “inactive”. Regarding `O=c1n(CCCN2CCN(c3cccc(Cl)c3)CC2)nc2ccccn12`, the outcome was inactive. The value for `C[C@@H](O)[C@H]1C(=O)N2C(C(=O)O)=C(S[C@@H]3CN[C@H](C(=O)N(C)C)C3)[C@H](C)[C@H]12` was “inactive”; that for `Cc1ccc(S(=O)(=O)NC(=O)NN2CCCCCC2)cc1` was “inactive”. The value for `O=c1c(O)c(-c2ccc(O)c(O)c2)oc2cc(O)cc(O)c12` was “inactive”; that for `CN(C)c1ccc(O)c2c1C[C@H]1C[C@H]3[C@H](N(C)C)C(=O)C(C(N)=O)=C(O)[C@@]3(O)C(=O)C1=C2O` was “inactive”.
